# A selection: hits, their analogues and other compounds. The true share with any hit is near 5.2%.
# ALR H2O2 inh: inhibitors of human ALR sulfhydryl oxidase, primary screen, biochemical, H2O2 detection, HRP-luminol luminescence, single point; purified ALR, DTT oxidation; actives 3.8% (n = 290,000); FAD-linked sulfhydryl oxidase ALR (Homo sapiens), P55789; inhibition, % (concentration not given with the values);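 active = mean replicate inhibition above about 79%, with every replicate also reaching it, limit read from the data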
# Target sequence (P55789 whole entry, looked up): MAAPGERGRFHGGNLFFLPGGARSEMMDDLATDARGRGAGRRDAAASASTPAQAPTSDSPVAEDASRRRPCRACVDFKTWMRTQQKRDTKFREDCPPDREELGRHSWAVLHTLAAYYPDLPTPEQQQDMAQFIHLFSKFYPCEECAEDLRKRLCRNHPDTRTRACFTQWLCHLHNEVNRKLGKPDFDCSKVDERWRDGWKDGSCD
# Yeast superoxide: reduction of superoxide in aged yeast, primary screen, HTS; S. cerevisiae aged cells, superoxide DHE fluorescence; stronger effect = lower value; superoxide response (% of plate mean), % at 10 µM; actives 0.18% (n = 330,000); AID 2690, 2010;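 active = superoxide response under a set limit, about three screen SD below normal, cut at about 65% in these data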;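 also: yeast aged for seven days with compound at 30 °C before DHE staining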
# A3G deaminase: APOBEC3G DNA deaminase inhibitors, primary screen, biochemical, fluorescence, single-stranded DNA substrate, uHTS | DNA dC->dU-editing enzyme APOBEC-3G (Homo sapiens), Q9HC16 | recombinant A3G, ssDNA deamination FAM/TAMRA fluorescence | inhibition, % at 20 µM | actives 0.28% (n = 330,000) | AID 493012, 2011;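 active = inhibition of at least 40% at 20 µM, with no more than 30% in the related APOBEC3A deaminase screen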
# CendR NRP1 mod: modulators of CendR peptide binding to NRP-1, primary screen, biochemical, fluorescence polarization, uHTS; actives 0.85% (n = 360,000); Neuropilin-1 (Homo sapiens), O14786; inhibition, % at 25 µM; FAM-RPARPAR peptide binding to NRP-1;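 active = inhibition or corrected inhibition above about 18%, plus a signal ratio from 0.5 to 1.5, limit read from the data, passing the limit was not always enough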
# APOBEC3A inh: APOBEC3A ssDNA deaminase inhibitors, primary screen, selectivity assay for APOBEC3G inhibitor project, biochemical, FAM/TAMRA oligo cleavage fluorescence; recombinant A3A, FAM/TAMRA ssDNA deamination fluorescence; DNA dC->dU-editing enzyme APOBEC-3A (Homo sapiens), P31941; inhibition, % at 20 µM; actives 0.41% (n = 330,000);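 active = at least 40% inhibition at 20 µM here, with at most 30% in a related deaminase screen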
# PfM18AAP inh-1: PfM18AAP inhibitors, malaria aminopeptidase, primary screen, biochemical, QFRET, recombinant enzyme; M18 aspartyl aminopeptidase (Plasmodium falciparum 3D7); H-Glu-NHMec fluorogenic cleavage; inhibition, % at 7.35 µM; actives 1.2% (n = 290,000);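 active = inhibition above the campaign mean inhibition over all tested compounds plus 3 SD, cut at about 28% in these data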
# PfM18AAP inh-2: PfM18AAP inhibitors, malaria aminopeptidase, confirmation, biochemical, QFRET, recombinant enzyme, triplicate | shares compounds with PfM18AAP inh-1 | H-Glu-NHMec fluorogenic cleavage | inhibition, % at 7.35 µM | actives 28% (n = 2,400) | AID 2170, 2009;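 active = mean inhibition over replicate wells above the hit cutoff set for the earlier primary screen, cut at about 29% in these data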
# CTSL1 confirm: cathepsin L1 inhibitors, retest, confirmation, counter-screen for PFM18AAP inhibitor project, biochemical, QFRET, triplicate; AID 2178, 2009; shares compounds with PfM18AAP inh-1; 2,400 tested, under 10 active; inhibition, % at 5.96 µM; purified cathepsin L1, Z-Leu-Arg-MCA fluorescence;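 active = average inhibition across replicates above the hit cutoff set in the earlier primary screen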
# Target sequence (P07711 whole entry, looked up): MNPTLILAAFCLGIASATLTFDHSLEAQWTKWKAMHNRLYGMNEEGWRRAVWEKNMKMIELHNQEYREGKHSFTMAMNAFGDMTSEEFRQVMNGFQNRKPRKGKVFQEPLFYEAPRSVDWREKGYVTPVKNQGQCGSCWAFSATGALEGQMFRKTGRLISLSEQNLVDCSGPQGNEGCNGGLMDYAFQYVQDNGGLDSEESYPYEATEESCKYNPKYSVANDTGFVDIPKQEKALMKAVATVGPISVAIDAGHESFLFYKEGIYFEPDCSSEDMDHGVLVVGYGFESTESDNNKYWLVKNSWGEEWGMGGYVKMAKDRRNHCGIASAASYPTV
# Hits are given with their value; – = inactive; ? = inconclusive; · = no result shown.
SMILES,ALR H2O2 inh,Yeast superoxide,A3G deaminase,CendR NRP1 mod,APOBEC3A inh,PfM18AAP inh-1,PfM18AAP inh-2,CTSL1 confirm
Cc1ccc([N+](=O)[O-])cc1NC(=O)CSc1nnc(C)n1CC1CCCO1 (stereo not given),–,–,–,–,–,–,·,·
Cc1ccc(N2C(=O)c3ccccc3C2C(=O)c2cc(C)ccc2O)cc1 (stereo not given),–,–,–,–,–,55,–,–
O=[N+]([O-])c1ccc(N/N=C/c2ccc[nH]2)cc1,–,–,·,–,·,34.7,–,–
Cc1ccc(NC(=S)Nc2ccc3nc(-c4ccccn4)c(-c4ccccn4)nc3c2)cc1C,–,–,·,–,·,–,·,·
O=c1[nH]sc2ccccc12,·,·,·,–,·,50,30,–
O=C(NNc1cc(C(F)(F)F)ccc1Cl)c1ccc(=O)[nH]c1,–,–,–,–,–,44.4,–,–
N#C/C(=C\c1ccc(O)c(O)c1)C(=O)NCCCc1ccccc1,·,–,–,–,–,33.9,–,–
COc1c(Br)cc(/C=N/n2c(-c3ccccc3)n[nH]c2=S)c(O)c1Br,–,–,–,–,–,45.0,–,–
C=CCNC(=S)N1CCC(Cc2ccccc2)CC1,–,–,–,–,–,–,·,·
Cc1ccc(C(=O)NC(=S)NNS(=O)(=O)c2ccc(C)cc2)cc1,97,–,–,–,–,40,–,–
O=C(N/N=C/c1coc2ccccc2c1=O)c1cc(O)cc(O)c1,·,·,–,–,–,38.6,–,–
Cc1nc2ccccc2c(=O)n1-c1cccc(NC(=O)c2cccs2)c1,·,–,–,–,–,·,·,·
O=C1NCCCC2c3c(cc(Br)c(O)c3Br)OC12N1CCCCC1 (stereo not given),98.8,–,–,–,–,51.0,–,–
NC(=O)COC(=O)CCCc1c[nH]c2ccccc12,–,–,–,–,–,–,·,·
CCN(CC)c1ccc(C(=O)NN)cc1,–,–,–,–,–,–,·,·
O=C(N/N=C/c1ccc(N2CCOCC2)o1)c1ccccc1[N+](=O)[O-],–,–,–,–,–,–,·,·
NS(=O)(=O)c1ccc(Nc2nc(-c3ccc(O)cc3)cs2)cc1,?,–,–,–,–,45,44,–
Cc1ccc(S(=O)(=O)CCC(=O)OCC(=O)N2CC(=O)Nc3ccccc32)cc1,–,–,–,–,–,–,·,·
Cc1ccc(CNC(=O)C2CCCN(S(=O)(=O)c3ccc(F)cc3)C2)cc1 (stereo not given),–,–,–,–,–,–,·,·
O=C(CNS(=O)(=O)c1ccccc1)OCC(=O)c1ccc([N+](=O)[O-])cc1,–,–,–,–,–,33.0,–,–
C=CCOc1c(Br)cc(/C=C(\C#N)C(N)=O)cc1OC,–,–,–,–,–,–,·,·
Cc1c(C#N)c(O)n(C)c(=O)c1N=Nc1ccc(S(N)(=O)=O)cc1,·,·,·,–,·,35.5,–,–
CCc1cccc(C)c1NC(=S)NCCc1c(C)[nH]c2ccc(C)cc12,–,–,–,–,–,–,·,·
Oc1ccc(/C=N/Nc2ccnc3cc(Cl)ccc23)c(O)c1O,–,–,–,–,–,49,–,–
CC1CCCN(C(c2ccccc2)c2sc3ncnn3c2O)C1 (stereo not given),?,–,–,–,–,54.8,–,–
SMILES,ALR H2O2 inh,Yeast superoxide,A3G deaminase,CendR NRP1 mod,APOBEC3A inh,PfM18AAP inh-1,PfM18AAP inh-2,CTSL1 confirm
O=C(Nn1cnnc1)c1ccc(Cl)c(Cl)c1,–,–,–,–,–,51.7,50.2,–
COc1ccc(N2CCN(CCOc3ccc4c(C)cc(=O)oc4c3)CC2)cc1,–,–,–,–,–,–,·,·
O=C(Cc1cccc(C(F)(F)F)c1)OCC(=O)N1CCN(S(=O)(=O)c2ccc(Cl)cc2)CC1,–,–,–,–,–,·,·,·
CC(C)CSc1nnc(N)s1,–,–,–,–,–,–,·,·
Cc1ccc(O)c(CNc2cccc(C)n2)c1,·,·,–,–,–,–,·,·
C=CCNC(=S)NNc1nc2sc3c(c2c(=O)[nH]1)CC(C)(C)OC3,–,–,–,–,–,33.6,–,–
CC(C)N(CC#CC(O)(c1ccccc1)c1ccccc1)C(C)C,–,–,–,–,–,–,·,·
COc1ccccc1/C=C/C=N/n1c(-c2ccc(C)cc2)n[nH]c1=S,–,–,–,–,–,–,·,·
NS(=O)(=O)c1ccc(NC(=S)NC2CCCCC2)cc1,–,–,–,–,–,42.6,–,–
O=C(c1ccncc1)N1CCN(c2ccc(F)cc2)CC1,–,–,–,–,–,–,·,·
Cc1ccccc1S(=O)(=O)N(C)C[C@@H]1OCc2cnnn2CCCC(=O)N([C@H](C)CO)C[C@H]1C,·,·,·,–,·,·,·,·
Cc1ccc(NNC(=O)c2cc(C)on2)c(C)c1,?,–,–,–,–,–,·,·
Cc1nc2ccc(Br)cn2c(=O)c1Cl,–,–,–,–,–,–,·,·
O=C(Nn1cnnc1)c1cc([N+](=O)[O-])cc([N+](=O)[O-])c1,–,–,–,–,–,45.5,49.3,–
CCOC(=O)[C@H]1[C@H]2COc3ccccc3[C@@H]2N2C(=O)[C@@H](CO)NC(=O)[C@@]12C,–,–,–,–,–,·,·,·
c1ccc(CN2CCC3(CC2)Nc2ccccc2S3)cc1,–,–,–,–,–,34.3,–,–
Cc1ccccc1/C=N/Nc1nc2ccccc2[nH]1,–,–,–,–,–,–,·,·
Cc1cc(/C=C2\Sc3ccccc3N2C)cc(C)[n+]1CC1CCCO1 (stereo not given),·,·,–,–,–,50.3,–,–
O=c1c2cn[nH]c2[nH]c(=S)n1-c1ccccc1F,–,–,–,–,–,57.4,–,–
CSc1ccc(S(=O)(=O)Nc2ccc(S(=O)(=O)Nc3ccc(C)cc3)cc2)cc1,–,–,–,–,–,–,·,·

# Compound activity (PubChem)
